Most compounds without a hit are left out; they make up all but 1.5% or so of the library.
LANA-H2A inh: blockers of LANA interaction with H2A/H2B – biochemical, FP readout, HTS, primary screen | Protein LANA1 (Human herpesvirus 8 type P (isolate GK18)), Q9QR71 | cell-free LANA-H2A/H2B peptide, fluorescence polarization | actives 0.6% (n = 320,000) | inhibition, % (test concentration not listed); in the data active means inhibition mostly above about 10%, no sharp cut-off; inactive means mostly below about 6.7%
E coli Lon inh: inhibitors of E. coli Lon protease, primary screen, biochemical, fluorescence polarization; P0A9M0; purified E. coli Lon protease; inhibition, % at 7.94 µM; actives 0.42% (n = 360,000); AID 602123, 2011; in the data active means inhibition above about 13%, passing the limit was not always enough;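 further: 0% = enzyme with probe and DMSO and 100% = no enzyme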
C-LANA FP: inhibitors of KSHV C-LANA binding to DNA, primary screen, biochemical, fluorescence polarization, FAM-LBS DNA, MBP-C-LANA, single point; Kaposi's sarcoma herpesvirus LANA C-terminal domain (residues 932-1162) DNA binding; inhibition, % at 9 µM; actives 0.078% (n = 340,000);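 active means highest replicate inhibition at or above 60% at 9 µM, even if other replicates fall short; inactive means all replicates below 60% inhibition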;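 further: 0% = neutral control wells and 100% = 4 µM acridine orange control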
GLD-1 TGE inh: GLD-1/TGE RNA complex disruptors, primary screen, biochemical, fluorescence polarization; AID 2280, 2010; Female germline-specific tumor suppressor gld-1 (Caenorhabditis elegans), Q17339; purified GLD-1 + fluorescein TGE RNA; actives 0.44% (n = 320,000); inhibition, % at 5.96 µM;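 active means percent inhibition above a per-plate cutoff, the plate mean of test compounds plus 3 SD, cut at about 30% in these data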;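 further: 0% = DMSO wells with GLD-1 and probe and 100% = wells lacking GLD-1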
EBV gp42 block: Epstein-Barr virus gp42 inhibitors, primary screen, biochemical, uHTS, fluorescence polarization | Glycoprotein 42 (Epstein-Barr virus (strain AG876)), Q1HVG2 | Fluorescence polarization binding assay, mP read-out | inhibition, % (tested at 21.74 µM) | actives 0.42% (n = 220,000) | AID 1085, 2008; in the data active means inhibition above about 50%
Target sequence (Q1HVG2 whole entry, looked up): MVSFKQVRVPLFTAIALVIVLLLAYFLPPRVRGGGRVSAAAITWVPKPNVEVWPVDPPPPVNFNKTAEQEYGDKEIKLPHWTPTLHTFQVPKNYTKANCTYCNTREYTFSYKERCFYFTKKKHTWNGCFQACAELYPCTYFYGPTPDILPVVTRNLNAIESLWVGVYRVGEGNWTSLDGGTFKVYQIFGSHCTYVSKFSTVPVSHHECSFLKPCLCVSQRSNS
Keap1 Nrf2 FP: Keap1-Nrf2 protein-protein interaction inhibitors, primary screen, biochemical, fluorescence polarization, single point. Keap1 Kelch-Nrf2 peptide fluorescence polarization, 1536-well. inhibition, % at 9.4 µM. actives 0.15% (n = 340,000). AID 504523, 2011; in the data active means inhibition above about 12%;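 further: human Keap1 Kelch domain with fluorescein labeled Nrf2 9mer peptide probe; 0% = neutral control wells and 100% = peptide positive control; higher means more block of Keap1 binding to Nrf2 peptide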
* marks the source's active call; other numbers are inactive results; x = no result given; + = active, no number.

SMILES | LANA-H2A inh | E coli Lon inh | C-LANA FP | GLD-1 TGE inh | EBV gp42 block | Keap1 Nrf2 FP
O=C(CC12CC3CC(CC(Br)(C3)C1)C2)NC1CCCC1 | 12* | 3 | 2 | 6 | x | -4
CCOC(=O)CC(=O)CSc1nc2ccc(C)cc2cc1C#N | 8 | -10 | 1 | 83* | 26 | 0
COc1ccc(S(N)(=O)=O)cc1C(=O)N1CCCC1 | 1 | -2 | 0 | 0 | -3 | -2
CCCCn1c(N)c(N(CCC(C)C)C(=O)c2ccc3ccccc3c2)c(=O)[nH]c1=O | 32* | -7 | 1 | 5 | x | -1
CCCn1c(=N)c(C#N)cc2c(=O)n3ccccc3nc21 | 13* | -7 | -1 | 4 | -11 | -1
CCN(CC)S(=O)(=O)c1ccc(N2CCOCC2)c(NC(=O)COc2ccc(OC)cc2)c1 | + | -10 | 0 | 7 | x | -5
CCN(CC)c1ccc(/C=C(/C#N)c2nc3ccc(C)cc3[nH]2)c(OC(C)C)c1 | 4 | -446 | 1 | 6 | 67* | -12
COc1cc(/C=C2\SC(=O)N(Cc3ccc(F)cc3)C2=O)cc([N+](=O)[O-])c1O | x | 0 | -2 | x | 58* | -3
COCCNC(=O)CN(Cc1ccc2c(c1)OCO2)C(=O)CCC(=O)Nc1nccs1 | 18* | 0 | 1 | -4 | -14 | -2
O=C(O)C(C(=O)Oc1ccccc1)C(C(=O)O)C(=O)Oc1ccccc1 (stereo unspecified) | 5 | -1 | -1 | 2 | x | 1
Oc1ccc(N=Nc2nc(-c3ccccc3)c(-c3ccccc3)[nH]2)cc1 | 5 | -68 | 0 | 84* | -2 | -6
CCOCCn1c(CN2CCN(C(=O)c3ccco3)CC2)nc2c1c(=O)n(C)c(=O)n2C | -9 | -5 | -1 | -1 | x | 0
CC(C)(C)n1nnnc1C(c1cc2ccccc2o1)N1CCN(C(=O)OCc2ccccc2)CC1 (stereo unspecified) | x | 1 | x | x | x | x
Cc1cccc(C(=O)Nc2cccc3cccnc23)c1 | 3 | -5 | 1 | x | x | 1
CCN(CC(=O)Nc1ccc(NC(C)=O)cc1)C(=O)C1CCCC1 | 103* | -7 | 2 | -1 | x | 0
COc1cc(NC(=S)N2CCCC(CO)C2)c(OC)cc1Cl (stereo unspecified) | 1 | -6 | -1 | 0 | 4 | -7
Cn1cccc1C(=O)NCC1CCCCC1 | -3 | 4 | 0 | -2 | x | -2
CN1CCN(/N=C/c2ccc(-c3ccccc3)cc2)CC1 | -1 | -1 | 0 | 5 | -18 | 0
CCOc1ccccc1-c1c2cc(O)c(=O)cc-2oc2cc(O)c(O)cc12 | x | 176* | 158* | x | 153* | +
CC(NC(=O)c1ccco1)C1CCCO1 (stereo unspecified) | 1 | -2 | 1 | 6 | -9 | -3
CCn1c(CN2CCOCC2)nnc1SCC(=O)Nc1ccc(C)cc1 | 0 | -1 | -1 | -3 | x | -1
COc1cccc(NC(=O)C2CC(=O)OC23CCOC(C)(C)C3)c1 (stereo unspecified) | 13* | -1 | -8 | -2 | -13 | 0
O=C(OCCN1C(=O)c2cccc3c(N4CCOCC4)ccc(c23)C1=O)c1ccc(Cl)cc1 | 12* | -22 | 39 | 8 | 123* | 4
Cc1cc2c(ncn2C)c(NS(=O)(=O)c2ccc(Cl)cc2)c1C | 4 | -5 | 1 | -8 | -9 | -1
CN(CCC#N)C(=O)COC(=O)c1c2c(nc3ccccc13)/C(=C/c1ccco1)CC2 | 3 | -11 | 1 | -23 | 95* | 1
SMILES | LANA-H2A inh | E coli Lon inh | C-LANA FP | GLD-1 TGE inh | EBV gp42 block | Keap1 Nrf2 FP
Nc1cc(S(=O)(=O)O)cc([N+](=O)[O-])c1O | 1 | -3 | 81* | 4 | -5 | -3
C=CC[C@H](CC(=O)NCCO)C(=O)N[C@H](C)COC(=O)[C@@H](CC=C)Cc1ccc(F)cc1 | 14* | -6 | 1 | 2 | x | -3
Cc1ccc(/C=C2/NC(=O)N(Cc3ccc(Br)cc3)C2=O)o1 | -5 | -12 | 3 | 25 | -47 | -3
Cc1nc(Sc2ccccc2)c(C#N)cc1-c1ccccc1 | 130* | -2 | 0 | 0 | -18 | -1
O=[N+]([O-])c1cc(CN2CCOCC2)c2cccnc2c1O | x | x | x | x | 87* | x
C[N+](C)(C)c1ccc(/C=N/Nc2nc(Cl)c(C#N)c(Cl)c2Cl)cc1 | 54* | -27 | 1 | -19 | -98 | -11
O=C(CN1C(=O)C2C3C=CC(C3)C2C1=O)NCc1ccc2c(c1)OCO2 (stereo unspecified) | 19* | -3 | 0 | 1 | -14 | -4
O=C(O)Cn1cc(CN2CCOCC2)c2ccccc21 | 1 | -1 | 2 | -2 | x | -9
COc1ccc2oc(C(=O)OCC(=O)/C(C#N)=C(\C)N)c(C)c2c1 | 4 | -7 | 0 | 0 | -6 | 6
CC(C)Nc1nc(Nc2ccc(Cl)cc2F)c2sccc2n1 | x | 8 | x | x | x | x
CS(=O)c1ccccc1O (stereo unspecified) | 39* | -2 | -1 | 6 | -3 | 6
O=C(c1ccc(Br)cc1)N(Cc1nc2ccccc2c(=O)[nH]1)C1CCCC1 | 3 | -3 | 0 | -4 | 16 | -2
COc1ccc(NC(=O)C2(C)CCN2C(=O)C(C)C)cc1F (stereo unspecified) | x | 0 | x | x | x | x
O=C(CSc1c2c(nc3ccccc13)CCCC2)NCc1ccco1 | 5 | -4 | 1 | 4 | -6 | -39
CC(NC1CCCCC1)C(=O)NN=C(c1ccccc1)c1ccccc1 (stereo unspecified) | 130* | -6 | -3 | 2 | 2 | 3
CC(C)N1CCC(N2CCN(Cc3ccc(C#CC(C)(C)O)s3)CC2CCO)CC1 (stereo unspecified) | 2 | -4 | 5 | -1 | 3 | -1
COc1ccc(/C=C2\N=C(c3c(-c4ccccc4)noc3C)OC2=O)cc1OC | -2 | -12 | -1 | 4 | 57* | 1
Cc1cc2nc3ccc(N(C)C)cc3nc2cc1N | 0 | 21 | 4 | 41* | x | 3
CN1C(=O)C(O)(CC(=O)c2ccccc2O)c2cc(Br)ccc21 (stereo unspecified) | 47* | -3 | -1 | 2 | -3 | -2
